Drawing on PubChem BioAssay, this text covers z-score and composite z-score for 7 molecules.

A short description of experiment [1]: compound effects on lung adenocarcinoma cell viability – A549, calcein-AM fluorescence, 48 h, basal, profiling panel (AID 1162). Note: test concentration not given here. To be noted: higher = more signal.
The nature of experiment [2]: compound effects on differentiated 3T3-L1 adipocyte viability – cell-based, 3T3-L1 adipocytes, calcein-AM fluorescence, 48 h, basal, profiling panel (AID 1163). Note: test concentration not given here. To be noted: 3T3-L1 adipocytes viability, higher = more signal.
Experiment [3] in a line: compound effects on hepatocellular carcinoma cell viability – HepG2, calcein-AM fluorescence, 48 h, basal, profiling panel (AID 1164). Note: test concentration not given here. To be noted: higher = more signal.
Experiment [4] can be described thus: compound effects on multiple myeloma cell viability – MM1S, calcein-AM fluorescence, 48 h, basal, profiling panel (AID 1165).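 Note: viability of MM1S multiple myeloma cells under basal unstimulated conditions; test concentration not given here.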 To be noted: higher = more signal.
Experiment [5] can be described thus: calcein-AM signal in unstimulated myeloma cells – cell-based, calcein-AM fluorescence, 48 h, PK04 Diversity Set, profiling panel (AID 1166).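 Note: cells grown under basal conditions without added stimulus; test concentration not given here.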 As to conditions: RPMI8226 myeloma viability, higher = more signal.
Experiment [6] in a line: JC-1 mitochondrial signal, unstimulated HepG2 cells – cell-based, JC-1 fluorescence, 24 h, 100 nL compound, profiling panel (AID 1167). Note: test concentration not given here. To be noted: HepG2 mitochondrial potential, higher = more signal.
Experiment [7] is described as follows: JC-1 mitochondrial signal, unstimulated adipocytes – cell-based, JC-1 fluorescence, 3T3-L1 adipocytes, 24 h, 100 nL compound, profiling panel (AID 1168). Note: test concentration not given here. As to conditions: JC-1 mitochondrial fluorescence, higher = more signal, called active from +8 up or from −8 down.
Experiment [8] is described as follows: JC-1 mitochondrial signal, unstimulated myeloma cells – cell-based, JC-1 fluorescence, RPMI8226, 24 h, 100 nL compound, profiling panel (AID 1169). Note: test concentration not given here. To be noted: JC-1 mitochondrial potential fluorescence, higher = more signal.
Experiment [9] can be described thus: JC-1 mitochondrial signal, unstimulated MM1S myeloma – cell-based, JC-1 fluorescence, 24 h, 100 nL compound, profiling panel (AID 1170). Note: test concentration not given here. To be noted: MM1S mitochondrial potential, higher = more signal.
The nature of experiment [10]: resazurin metabolic signal in A549 cells – cell-based, resazurin fluorescence, 24 h, PK04 Diversity Set, profiling panel (AID 1171). Note: test concentration not given here. As to conditions: A549 viability, higher = more signal, called active from +8 up or from −8 down. In general terms: The colour change of resazurin is a common sign of viable cells or microbes.
Experiment [11] in a line: resazurin metabolic signal in HepG2 cells – cell-based, resazurin fluorescence, 24 h, PK04 Diversity Set, profiling panel (AID 1172). Note: test concentration not given here. As to conditions: HepG2 viability, higher = more signal.
The nature of experiment [12]: budding yeast growth changes without added modifier – OD600, strain BY4716, 24 h, basal condition, primary screen (AID 1173). To be noted: S. cerevisiae BY4716 growth, OD600, 24 h; higher = more signal, called active from +8 up or from −8 down.
Experiment [13] can be described thus: viability profiling in MM1S myeloma cells – cell-based, resazurin fluorescence, basal, 24 h, PK04 Diversity Set, profiling panel (AID 1174). Note: test concentration not given here. To be noted: higher = more signal, called active from +8 up or from −8 down.
For experiment [14], the target named is Dihydroorotate dehydrogenase (quinone), mitochondrial (Plasmodium falciparum (isolate 3D7)) (UniProt Q08210). Nature of the experiment: inhibition of P. falciparum DHODH – biochemical, C-terminal His tag, absorbance 600 nm, primary screen (AID 1175).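 Note: recombinant parasite enzyme with a five histidine tag at its C terminus; test concentration not given here.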 To be noted: PfDHODH enzyme, DCIP absorbance 600 nm; higher = more signal, called active from +8 up or from −8 down.

A short description of experiment [15]: inhibition of PAO1 biofilm formation – strain PAO1, LB-PBS medium, absorbance 600 nm, primary screen (AID 1176). Note: test concentration not given here. To be noted: P. aeruginosa PAO1 growth/biofilm, A600, 12 h; higher = more signal.
The nature of experiment [16]: growth modulation of vineyard yeast isolate – strain RM11-1a, OD600, basal, 24 h, primary screen (AID 1177).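 Note: cultures grown under basal conditions with no added stressor; test concentration not given here.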 As to conditions: S. cerevisiae RM11-1a growth, OD600, 24 h; higher = more signal, called active from +8 up or from −8 down.
Experiment [17] in a line: growth of efflux-deficient E. coli DRC39 – strain DRC39, OD650, 24 h, E. coli filamentation inducers, primary screen (AID 1178).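 Note: growth measured as culture turbidity by optical density at 650 nm; test concentration not given here.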 To be noted: E. coli DRC39 acrAB, higher = more signal, called active from +8 up or from −8 down.
Experiment [18] can be described thus: growth of efflux-deficient E. coli DRC39 – strain DRC39, OD650, 48 h, E. coli filamentation inducers, primary screen (AID 1179).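 Note: screen aims at cell division blockers that make cells filament.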 As to conditions: E. coli DRC39 delta-acrAB growth, higher = more signal, called active from +8 up or from −8 down.
A short description of experiment [19]: viability profiling in RPMI8226 myeloma cells – cell-based, resazurin fluorescence, basal, 24 h, PK04 Diversity Set, profiling panel (AID 1180).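 Note: RPMI8826 multiple myeloma cell line at 5000 cells per well; test concentration not given here.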 As to conditions: higher = more signal.
The target of experiment [20] is E3 ubiquitin-protein ligase XIAP (Homo sapiens) (UniProt P98170). Nature of the experiment: small molecules binding XIAP protein – biophysical, small-molecule microarray, fluorescence 635 nm, primary screen (AID 1181).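 Note: score merges 667 nm emission and signal to noise over triplicate slides.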 As to conditions: higher = more signal.

Active and inactive are the calls of the source. Unless noted, the rule behind the calls is not given here.

E3 ubiquitin-protein ligase XIAP (Homo sapiens), sequence (P98170 whole entry, looked up): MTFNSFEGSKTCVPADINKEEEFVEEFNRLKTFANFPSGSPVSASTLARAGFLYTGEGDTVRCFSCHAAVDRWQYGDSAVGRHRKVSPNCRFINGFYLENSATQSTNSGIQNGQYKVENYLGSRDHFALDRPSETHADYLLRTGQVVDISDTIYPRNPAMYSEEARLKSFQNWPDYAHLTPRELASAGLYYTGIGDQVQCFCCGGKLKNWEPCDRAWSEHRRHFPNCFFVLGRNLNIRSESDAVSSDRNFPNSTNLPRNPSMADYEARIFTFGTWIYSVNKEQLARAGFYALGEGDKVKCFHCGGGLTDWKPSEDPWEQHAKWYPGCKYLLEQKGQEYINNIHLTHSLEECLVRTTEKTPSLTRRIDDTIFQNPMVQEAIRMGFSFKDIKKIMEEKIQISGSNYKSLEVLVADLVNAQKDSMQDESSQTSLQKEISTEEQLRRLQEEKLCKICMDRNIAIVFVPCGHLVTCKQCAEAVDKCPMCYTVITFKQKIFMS
Dihydroorotate dehydrogenase (quinone), mitochondrial (Plasmodium falciparum (isolate 3D7)), sequence (Q08210 whole entry, looked up): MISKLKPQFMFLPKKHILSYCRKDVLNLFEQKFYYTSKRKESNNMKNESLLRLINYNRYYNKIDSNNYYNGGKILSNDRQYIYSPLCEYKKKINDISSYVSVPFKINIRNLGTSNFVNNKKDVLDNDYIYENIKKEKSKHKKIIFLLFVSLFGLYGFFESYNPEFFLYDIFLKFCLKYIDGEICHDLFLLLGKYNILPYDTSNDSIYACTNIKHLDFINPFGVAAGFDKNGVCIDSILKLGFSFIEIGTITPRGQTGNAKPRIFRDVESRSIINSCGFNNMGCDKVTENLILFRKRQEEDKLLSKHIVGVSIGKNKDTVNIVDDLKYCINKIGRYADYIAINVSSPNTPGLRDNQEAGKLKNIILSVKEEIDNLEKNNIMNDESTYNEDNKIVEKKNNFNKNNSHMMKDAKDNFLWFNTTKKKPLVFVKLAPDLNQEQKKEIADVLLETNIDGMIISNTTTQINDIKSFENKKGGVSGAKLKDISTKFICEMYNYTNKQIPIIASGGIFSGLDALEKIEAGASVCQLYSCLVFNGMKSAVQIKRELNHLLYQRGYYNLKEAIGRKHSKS

As for `CCOC(=O)C=Cc1cc(F)ccc1O`, the z-score in experiment [1] is -1.13; in experiment [2], 0.749; in [3] it was -0.714; in experiment [4] it was -0.633; in experiment [5] it was -1.39; in experiment [6] it was -1.19. Moreover, the z-score is -0.966 (inactive) in experiment [7]; 0.287 in experiment [8]; -0.0774 in experiment [9]; 0.0142 (inactive) in [10]; -0.338 in [11]; -12.6 (active) in experiment [12]. The z-score in [13] is -0.99 (inactive); in experiment [15] it was -0.0727 (inactive); in [16] it was -23.2 (active); in experiment [17], -1.01 (inactive); in experiment [18], -1.31 (inactive); in experiment [19] it was -0.935. The composite z-score is -1.09 (inactive) in experiment [14] and -0.196 in experiment [20].

As for `C=CCC(OC(C)=O)[C@@H]1[C@@H](N(Cc2ccc(-c3ccccc3)cc2)C(=O)c2ccc(C)cc2)c2cc(OCCCO)ccc2N1C(=O)Cc1ccc2ccccc2c1` (stereo not given in full), the z-score was 1.35 in experiment [1]; 0.844 in [2]; 0.769 in experiment [3]; 0.697 in [4]; 0.922 in experiment [5]; 3.38 in experiment [6]. Besides, the z-score in experiment [7] was 0.144 (inactive); in [8] it was -0.0998; in experiment [9], 1.14; in experiment [10] it was 0.887 (inactive); in experiment [11], 1.03; in experiment [12], -0.516 (inactive). The z-score is 1.38 (inactive) in [13]; 0.219 (inactive) in [15]; -1.72 (inactive) in experiment [16]; 1.64 (inactive) in experiment [17]; 1.93 (inactive) in experiment [18]; 1.22 in experiment [19]. The composite z-score in experiment [14] was -1 (inactive); in [20], -0.02.

For the molecule `CCOC(=O)C1=CCC(c2ccccc2)N(S(=O)(=O)c2ccc([N+](=O)[O-])cc2)C1` (stereo not given), the z-score is -0.482 in experiment [1]; -1.19 in experiment [2]; -1.07 in experiment [3]; -0.259 in experiment [4]; 0.0811 in experiment [5]; -1.73 in experiment [6]. Further, the z-score in experiment [7] was -0.483 (inactive); in [8] it was 0.602; in [9] it was -1.37; in [10] it was 0.217 (inactive); in experiment [11], 0.21; in experiment [12], 1.36 (inactive). In addition, the z-score in [13] was -1.12 (inactive); in [15] it was -0.0196 (inactive); in experiment [16] it was 0.993 (inactive); in experiment [17], -0.495 (inactive); in experiment [18], 0.0062 (inactive); in experiment [19], -0.927. Further, the composite z-score in experiment [14] was 0.243 (inactive); in experiment [20], -0.113.

With `C=CCN1C(=O)[C@]2(O[C@H](CCO)[C@@H]([Si](C)(C)c3ccc(OC)cc3)[C@@H]2C)c2cc(NC(=O)c3ccc(OC)cc3)ccc21`, the z-score in experiment [1] is -3.78; in experiment [2], -0.562; in experiment [3], -4.65; in [4], -2.69; in [5], -4.38; in experiment [6] it was -0.446. Besides, the z-score is 0.96 (inactive) in experiment [7]; -0.953 in [8]; -2.2 in [9]; -3.7 (inactive) in [10]; -4.24 in [11]; -1.07 (inactive) in experiment [12]. Also, the z-score in experiment [13] is -4.56 (inactive); in experiment [15] it was 1.98 (inactive); in experiment [16] it was 2.23 (inactive); in experiment [17] it was 0.626 (inactive); in [18] it was -0.723 (inactive); in experiment [19], -6.22. Besides, the results for the composite z-score in experiment [14] and in experiment [20] were -0.224 (inactive) and 0.401, respectively.

For the molecule `NCCCCCNC(=O)[C@H]1C[C@H]2C(=O)N[C@@H](Cc3ccccc3)C(=O)N2[C@H]1c1ccc(O)cc1`, the z-score in [1] is 0.422; in experiment [2], 0.774; in [3], -0.642; in experiment [4], 0.309; in experiment [5] it was 0.141; in [6], -0.746. The z-score in experiment [7] is -0.595 (inactive); in [8] it was -0.135; in experiment [9] it was -0.378; in [10], 0.107 (inactive); in experiment [11], -0.255; in experiment [12], -0.53 (inactive). Moreover, the z-score in experiment [13] was -0.115 (inactive); in [15], 0.351 (inactive); in experiment [16], -0.334 (inactive); in experiment [17] it was 0.442 (inactive); in [18], 0.69 (inactive); in experiment [19] it was -0.518. In addition, the composite z-score was 1.21 (inactive) in [14] and 0.157 in [20].

Consider `C=CCC(OC(C)=O)[C@@H]1[C@@H](N(Cc2cc3ccccc3o2)C(=O)c2ccc(-c3ccccc3)cc2)c2cc(OCCCO)ccc2N1C(=O)Cc1ccc(OC)cc1` (stereo not given in full), for which the z-score is 0.315 in experiment [1]; 0.443 in experiment [2]; 1.04 in experiment [3]; 0.0213 in experiment [4]; -0.226 in [5]; 1.23 in experiment [6]. Further, the z-score in experiment [7] was -0.76 (inactive); in [8] it was 0.738; in [9], 0.239; in experiment [10], 0.0443 (inactive); in experiment [11], -0.716; in experiment [12], 1.4 (inactive). For the same molecule, the z-score in [13] was -0.133 (inactive); in experiment [15], 0.0672 (inactive); in [16], 0.708 (inactive); in experiment [17], -0.384 (inactive); in experiment [18], -0.541 (inactive); in experiment [19], -0.209. Further, the composite z-score in experiment [14] is 0.0211 (inactive); in experiment [20], -0.0414.

`CC(C)OC(=O)CC(=O)CC(O)c1ccc([N+](=O)[O-])cc1` (stereo not given): the z-score is 1.78 in [1]; -0.228 in experiment [2]; 0.714 in [3]; 0.772 in [4]; 0.159 in experiment [5]; 0.775 in [6]. The z-score was 0.377 (inactive) in [7]; -0.121 in [8]; -0.359 in experiment [9]; -0.741 (inactive) in experiment [10]; -0.55 in experiment [11]; -1.41 (inactive) in experiment [12]. Further, the z-score in experiment [13] was -0.119 (inactive); in [15], -0.088 (inactive); in [16], 0.0857 (inactive); in [17], -0.346 (inactive); in [18], 0.0547 (inactive); in experiment [19] it was -0.0948. For the same molecule, the composite z-score in experiment [14] was -1.12 (inactive); in [20], -0.212.
